Measurements taken from PubChem BioAssay (Tox21).
Records with an inconclusive call do not appear. Unmarked numbers belong to inactive results. Activity calls are given as the source filed them. Calls come from the whole dose curve; as a rule, active = well fitted inhibition curve with a large enough effect in the repeat runs; inconclusive = weak or mixed curves; inactive = no such curve, though single readings can be large or run the other way.

Biological target: Cytochrome P450 2C19 (Homo sapiens) (UniProt P33261)
Experiment: Cytochrome P450 Family 2 Subfamily C Member 19 (CYP2C19) small molecule antagonists: luciferase reporter qHTS assay (AID 1671197); note: nearly all actives have a fitted effect of over 65% in size
Settings: P450-Glo CYP2C19 enzyme, luciferin luminescence, 1 h; series mostly up to 115 µM; activity change, negative = inhibition: at the top concentration
Excerpt: National Center for Advancing Translational Sciences [NCATS]
U.S. Environmental Protection Agency [EPA]
National Institutes of Environmental Health Sciences [NIEHS]
National Toxicology Program [NTP]
U.S. Food and Drug Administration [FDA]
Cytochrome P450 (CYP) enzymes are membrane-bound hemeproteins that play a key role in metabolism of drugs and xenobiotics. Evaluation of the effect of chemicals on CYP isozymes is useful to minimize the adverse drug reactions and toxicities in drug development process. Tox21 chemicals were tested for their effect on CYP enzyme activities by using P450-Glo (TM) screening systems (Promega Corporation, Madison, WI). These systems provide a luminescent method containing proluciferin substrates and are converted to luciferin products by CYP isozymes. The luciferin products formed are detected with a luciferin detection reagent, and the amount of light produced is proportional to CYP activity. P450-Glo (TM) CYP2C19 screening system (Catalog. No. V9880) was used to detect the compounds that interfere in CYP2C19 activity. The positive control compound used for CYP2C19 assay is ketoconazole (Sigma-Aldrich, St. Louis, MO).
Tox21 Assay Protocol Summary:
Two ul of enzyme-substrate mix was dispensed into medium binding white/solid 1536-well plates (Greiner Bio-One North America Inc., Monroe, NC) using a BioRaptr Flying Reagent Dispenser (FRD, Beckman Coulter, Brea, CA). Compounds dissolved in DMSO and positive control (ketoconazole) were transferred to the assay plates at 23 nl using a Pintool station (Wako, San Diego, CA). The assay plates were incubated at room temperature for 10 min. Then 2 ul of NADPH regeneration solution was added to each well of the assay plates using an FRD and incubated at 37C for 1 h. The reaction was stopped by adding 4 ul of detection reagent using an FRD and after 20 min incubation at room temperature the luminescence signal was measured using a ViewLux plate reader (Perkin Elmer, Shelton, CT). Data were expressed as relative luminescence units.
% is set by controls: 0 for no effect and ±100 for the full control effect; potency is the fitted concentration of half-maximal effect.

Sequence of Cytochrome P450 2C19 (Homo sapiens) (P33261 whole entry, looked up): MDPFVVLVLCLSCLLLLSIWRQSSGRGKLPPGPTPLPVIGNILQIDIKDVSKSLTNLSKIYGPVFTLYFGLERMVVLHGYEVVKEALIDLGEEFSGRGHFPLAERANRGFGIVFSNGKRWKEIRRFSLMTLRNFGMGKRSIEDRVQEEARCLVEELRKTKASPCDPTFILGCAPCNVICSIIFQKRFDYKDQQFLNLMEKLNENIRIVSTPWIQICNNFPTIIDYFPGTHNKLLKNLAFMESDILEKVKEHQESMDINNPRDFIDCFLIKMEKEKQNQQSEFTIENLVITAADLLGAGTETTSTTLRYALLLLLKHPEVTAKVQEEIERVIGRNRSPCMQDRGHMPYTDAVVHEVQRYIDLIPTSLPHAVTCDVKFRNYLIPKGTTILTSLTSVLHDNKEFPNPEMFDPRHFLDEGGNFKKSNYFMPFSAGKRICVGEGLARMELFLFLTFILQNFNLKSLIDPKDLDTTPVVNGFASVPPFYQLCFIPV

SMILES | Potency | activity change, negative = inhibition
CC(=O)OC(C(=O)c1ccccc1)c1ccccc1 (stereo not given) | 8.98 µM (active) | 
c1ccccc1 |  | 9.19%
CCNC(=O)/C=C/c1cccc(Br)c1 |  | -7.98% [at 52.9 µM]
CC1(N)CCC(C(C)(C)N)CC1 (stereo not given) |  | 18.9%
CCOC(=O)C(=O)c1csc(NC=O)n1 |  | 12.9% [at 52.9 µM]
CCCCCCCCCCCCCC(=O)OC |  | 17%
COC(/C=C(\C)CCC=C(C)C)OC |  | 3.99%
NC(=O)NC(=O)Cc1ccccc1 |  | 21.7% [at 52.9 µM]
CCN1CN(CC)CN(CC)C1 |  | 15.2%
NC(=O)C1(N2CCCCC2)CCN(CCCC(=O)c2ccc(F)cc2)CC1 |  | 26.4% [at 52.9 µM]
CCCCCCCC[Si](OCC)(OCC)OCC |  | -3.61%
C=C(C)C(=O)OC1CC(C)CC(C)(C)C1 (stereo not given) |  | -7.32%
CC1=NN(c2ccc(S(=O)(=O)O)cc2)C(=O)C1N=Nc1ccccc1 (stereo not given) |  | 22.2%
O=C(COCCOCCOCC(=O)Nc1c(I)cc(I)c(C(=O)O)c1I)Nc1c(I)cc(I)c(C(=O)O)c1I | 34.7 µM (active) | 
CC(=O)OC(C)c1ccccc1 (stereo not given) |  | 6.11%
OC[C@@H](O)[C@H](O)[C@@H](O)[C@@H](O)CO | 44.8 µM (active) | 
CO[Si](CCCCl)(OC)OC | 39.3 µM (active) | 
CN(C1CCCCC1)S(=O)(=O)c1ccccc1N | 3.17 µM (active) | 
CCN(CCC#N)c1ccccc1 | 8.94 µM (active) | 
O=C(CN1CCN(Cc2ccc3c(c2)OCO3)CC1)N1c2ccccc2Sc2ccccc21 | 34.7 µM (active) | 

SMILES | Potency | activity change, negative = inhibition
Nc1ccc(S(=O)(=O)Nc2ccccn2)cc1 |  | 13.8% [at 52.9 µM]
COc1ccc(N=Nc2cc(C)c(N=Nc3ccc(S(=O)(=O)O)cc3)cc2OC)cc1 |  | -15.8%
C=CCOc1c(Br)cc(C(C)(C)c2cc(Br)c(OCC=C)c(Br)c2)cc1Br | 24.6 µM (active) | 
NC(Cc1c[nH]c2ccccc12)C(=O)O (stereo not given) | 24.7 µM (active) | 
CC1CCC(C(C)(C)S)C(=O)C1 (stereo not given) | 79.6 µM (active) | 
CC(C)(CO)[C@@H](O)C(=O)NCCCO |  | -14% [at 52.9 µM]
O=P(O)(O)OCC(O)CO (stereo not given) |  | 28.5% [at 52.9 µM]
COc1cc2c(Nc3ccc(Br)cc3F)ncnc2cc1OCC1CCN(C)CC1 |  | 18.4% [at 52.9 µM]
CCCCCCCCCOCC1CO1 (stereo not given) | 52.2 µM (active) | 
O=C(O)/C=C/c1ccccc1 |  | 5.53%
CCOC(=O)CC#N | 39.5 µM (active) | 
Cc1cccc(Nc2ccncc2S(=O)(=O)NC(=O)NC(C)C)c1 |  | -13.4% [at 52.9 µM]
O=C(O)c1ccccc1C(=O)OCc1ccccc1 |  | 4.23%
O=S(=O)(O)CCO |  | 20.3%
CCC(C)(CCC(C)C)C(=O)[O-].CCC(C)(CCC(C)C)C(=O)[O-].[Zn+2] (stereo not given) | 17.8 µM (active) | 
CCOC(=O)CC(CC(=O)OCC)(OC(C)=O)C(=O)OCC | 12.6 µM (active) | 
Nc1ccc(C(=O)OCC(O)CO)cc1 (stereo not given) | 17.4 µM (active) | 
CCCCCCCCCCCCCCCCCCN(C)C |  | 13.8% [at 52.9 µM]
O=C(Nc1cccc(C2=NCCN2)c1)Nc1cccc(C2=NCCN2)c1 |  | -6.53% [at 23.6 µM]
CC(=O)c1ccc2c(c1)CCCC2 | 79.6 µM (active) | 
